For 7 compounds, outcome and AC50 results are on record in PubChem BioAssay (EPA / NIEHS).

Records with an inconclusive call do not appear. Calls of active or inactive are those of the source. The calls were made as follows, unless noted: active = hit-call score of the fitted dose curve at least 0.9, where 1 is the maximum; inactive = score below 0.9.

For assay [1], the target named is Nuclear respiratory factor 1 (Homo sapiens) (UniProt Q16656). Nature of the assay: ATG_NRF1_CIS: Attagene CIS-FACTORIAL HepG2 Assay for human Nuclear Respiratory Factor 1 (NRF1) Orphan Gene (AID 2282987). The settings on record: HepG2 NRF1 cis-element reporter, Attagene multiplex; actives raise or lower the signal. In a few lines:
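Transcriptional reporter readout, one component of a 52-endpoint multiplexed HepG2 panel. Exposure 24 h; mRNA detected via RT-PCR and fluorescent capillary electrophoresis; fitting in both directions against DMSO.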

Assay [2] deals with Myc proto-oncogene protein (Homo sapiens) (UniProt P01106). Nature of the assay: ATG_Myc_CIS: Attagene CIS-FACTORIAL HepG2 Assay for human Myelocytomatosis (Myc) Proto-Oncogene Transcription Factor (AID 2282990). The settings on record: HepG2, Attagene cis-reporter transcription factor activity; actives raise or lower the signal. In a few lines: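 HepG2 cells transiently transfected with multiple cis-promoter-driven reporter transcription units, so endogenous TF activity is read. After 24 h compound exposure, reporter mRNA was quantified by RT-PCR, 6-FAM labelling, HpaI digestion and capillary electrophoresis; bidirectional fit versus DMSO.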

Assay [3] can be described thus: ATG_NF_kB_CIS: Attagene CIS-FACTORIAL HepG2 Assay for human Nuclear Factor Kappa B (NF-kB) (AID 2282991). Conditions: HepG2 Attagene cis-factorial NF-kB reporter mRNA; actives raise or lower the signal. The method in brief: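 HepG2, transient multi-reporter transfection, cis promoter elements (endogenous TFs). 24 h exposure. Total RNA → RT → PCR → 6-FAM label → HpaI → CE. Gain/loss vs DMSO.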

Assay [4] can be described thus: ATG_NRF2_ARE_CIS: Attagene CIS-FACTORIAL HepG2 Assay for human Nuclear Factor Erythroid 2 Related Factor 2 (NFR2) response to Antioxidant Response Elements (ARE) (AID 2282992). Conditions: HepG2 Attagene ARE/NRF2 reporter, transcription factor activity; actives raise or lower the signal. In a few lines: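 Endogenous transcription factor activity read out as reporter transcript levels (RT-PCR plus capillary electrophoresis, fluorescence) in transiently transfected HepG2 cells. Measured at 24 h after dosing; gain or loss of signal fitted versus DMSO.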

Assay [5] in a line: ATG_Oct_MLP_CIS: Attagene CIS-FACTORIAL HepG2 Assay for human Octamer-Binding Transcription Factor (Oct) (AID 2282993). The settings on record: HepG2 Attagene cis-factorial Oct reporter, mRNA; actives raise or lower the signal. In a few lines:
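Transient MRTU transfection of HepG2 → 24 h compound treatment → RNA isolation, reverse transcription, PCR → 6-FAM primer extension, HpaI digest → capillary electrophoresis. Activity fitted both directions against DMSO.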

The target in assay [6] is Cellular tumor antigen p53 (Homo sapiens) (UniProt P04637). Nature of the assay: ATG_p53_CIS: Attagene CIS-FACTORIAL HepG2 Assay for human p53 Transcription Factor (AID 2282994). The settings on record: HepG2 p53 cis-element reporter, Attagene mRNA; actives raise or lower the signal. The method in brief:
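Endogenous p53 activity read in transiently transfected HepG2 from a cis-element-driven reporter transcript after 24 h exposure. RNA reverse-transcribed, PCR-amplified, fluorescently labelled and sized by capillary electrophoresis; gain or loss fitted against DMSO baseline.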

Assay [7] in a line: BSK_3C_TissueFactor: BioMAP Diversity Plus: 3C Assay for Tissue Factor Biomarker Activity (AID 2282997). Conditions: BioMAP 3C HUVEC, tissue factor biomarker readout; actives raise or lower the signal. In a few lines:
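Tissue factor on primary human umbilical vein endothelium was read by ELISA 24 h after dosing, gain or loss relative to DMSO. Cytotoxicity ran alongside via SRB (0.1%, TCA-fixed, 560 nm).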

Assay [8] in a line: BSK_3C_uPAR: BioMAP Diversity Plus: 3C Assay for Urokinase-type plasminogen activator receptor (uPAR) Biomarker Activity (AID 2282998). The settings on record: BioMAP 3C HUVEC, uPAR biomarker ELISA; actives raise or lower the signal. In a few lines:
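ELISA readout of uPAR on human vascular endothelium (umbilical vein primary cells), taken 24 h after chemical dosing. Increases and decreases are both fitted relative to DMSO vehicle.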
Background: In an ELISA, binding on a coated surface is turned into a signal by an enzyme label.

Assay [9] can be described thus: BSK_3C_VCAM1: BioMAP Diversity Plus: 3C Assay for Vascular cell adhesion molecule 1 (VCAM1) Biomarker Activity (AID 2282999). The settings on record: BioMAP 3C HUVEC, VCAM1 ELISA, cytokine-stimulated; actives raise or lower the signal. In a few lines: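 Vascular primary endothelium (human umbilical vein) was exposed to chemicals and assayed 24 h later. VCAM-1 levels came from ELISA, with DMSO serving as baseline for bidirectional fitting.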

Assay [10] can be described thus: BSK_4H_Eotaxin3: BioMAP Diversity Plus: 4H Assay for Eotaxin 3 Biomarker Activity (AID 2283000).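 Also: CCL26 protein level quantified by ELISA in parallel with SRB cytotoxicity check.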 Conditions: primary human endothelial cells (HUVEC); actives raise or lower the signal. In a few lines: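 Human umbilical vein endothelial cells (BSK_4H system) dosed with test chemical; Eotaxin-3 (CCL26) measured by ELISA 24 h after dosing. Bidirectional curve fitting relative to DMSO negative control as baseline.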

Assay [11] deals with human Peroxisome Proliferator-activated Receptor delta (PPARd), PPARD (gene 5467) (UniProt Q03181). Nature of the assay: ATG_PPARd_TRANS: Attagene TRANS-FACTORIAL HepG2 Assay for human Peroxisome Proliferator-activated Receptor delta (PPARd) (AID 2283002; active = hit-call score of the fitted dose curve at least 0.9, where 1 is the maximum). The method in brief:
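HepG2 cells transiently transfected with multiplexed GAL4-UAS reporter units and exogenous chimeric NR-Gal4 proteins; 24 h compound exposure. Reporter mRNA measured by RT-PCR, 6-FAM labelling, HpaI digestion and capillary electrophoresis; gain of signal versus DMSO.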

Read-out in assay [12]: Intercellular Adhesion Molecule 1 (ICAM1), ICAM1 (gene 3383)
Nature of the assay: BSK_3C_ICAM1: BioMAP Diversity Plus: 3C Assay for Intercellular Adhesion Molecule 1 (ICAM1) Biomarker Activity (AID 2283003). Conditions: primary human endothelial cells (HUVEC); actives raise or lower the signal. In a few lines:
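Chemicals are dosed onto primary human umbilical vein endothelium (3C system). After 24 h, ICAM-1 is measured by ELISA, and responses are fitted bidirectionally relative to DMSO.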

Assay [13] can be described thus: BSK_3C_Proliferation: Cell Proliferation Assessment in the BioMAP Diversity Plus: 3C Assay (AID 2283006). Conditions: primary human endothelial cells (HUVEC). In a few lines: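 Cells (human umbilical vein endothelial, sub-confluent) receive test chemical; after 48 h they are fixed in 10% trichloroacetic acid, stained with 0.1% SRB and read at 560 nm. Activity is referenced to DMSO, fitting increases and decreases.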

Assay [14] deals with Peroxisome proliferator-activated receptor gamma (Homo sapiens) (UniProt P37231). As to the kind of experiment: ATG_PPARg_TRANS: Attagene TRANS-FACTORIAL HepG2 Assay for human Peroxisome Proliferator-activated Receptor-gamma (PPARg) (AID 2283007; active = hit-call score of the fitted dose curve at least 0.9, where 1 is the maximum). The method in brief: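 Multiplexed reporter transcription units in HepG2, 24 h dosing, reporter transcripts quantified by fluorescent RT-PCR and capillary electrophoresis. Increase over DMSO scored.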

Assay [15] has as its target Nuclear receptor subfamily 1 group I member 2 (Homo sapiens) (UniProt O75469). As to the kind of experiment: ATG_PXR_TRANS: Attagene TRANS-FACTORIAL HepG2 Assay for human Pregnane X Receptor (PXR) (AID 2283008; active = hit-call score of the fitted dose curve at least 0.9, where 1 is the maximum). In a few lines:
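Transactivation by exogenous PXR–GAL4 fusion measured as reporter transcript induction after 24 h compound treatment of transfected human HepG2 cells. Read-out via RT-PCR and capillary electrophoresis of labelled fragments, fitted upward relative to DMSO.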

Assay [16] deals with human Peroxisome Proliferator-activated Receptor alpha (PPARa), PPARA (gene 5465) (UniProt Q07869). Nature of the assay: ATG_PPARa_TRANS: Attagene TRANS-FACTORIAL HepG2 Assay for human Peroxisome Proliferator-activated Receptor alpha (PPARa) (AID 2283001; active = hit-call score of the fitted dose curve at least 0.9, where 1 is the maximum). The method in brief:
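Cells (HepG2) are transfected with multiple reporter transcription units, exposed to chemical for 24 h, then total RNA is reverse-transcribed and amplified. Labelled products are quantified by capillary electrophoresis; induction is referenced to DMSO.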

The target of assay [17] is human Retinoic Acid Receptor beta (RARb), RARB (gene 5915) (UniProt P10826). As to the kind of experiment: ATG_RARb_TRANS: Attagene TRANS-FACTORIAL HepG2 Assay for human Retinoic Acid Receptor beta (AID 2283004; active = hit-call score of the fitted dose curve at least 0.9, where 1 is the maximum). The method in brief: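 Induction of reporter mRNA from a chimeric RARb-Gal4 construct was measured by RT-PCR, FAM labelling, HpaI digestion and capillary electrophoresis. Measurements followed 24 h compound treatment of transiently transfected human HepG2 liver cells, with DMSO as baseline.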

The target of assay [18] is Retinoic acid receptor alpha (Homo sapiens) (UniProt P10276). Nature of the assay: ATG_RARa_TRANS: Attagene TRANS-FACTORIAL HepG2 Assay for human Retinoic Acid Receptor alpha (RARa) (AID 2283005; active = hit-call score of the fitted dose curve at least 0.9, where 1 is the maximum). In a few lines:
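HepG2 cells transiently transfected with multiple reporter units expressing chimeric RARα-GAL4 fusion, with GAL4-UAS-driven reporters. After 24 h compound exposure, reporter mRNA induction quantified by RT-PCR and capillary electrophoresis with fluorescent labeling; gain-of-signal fitted relative to DMSO control.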

Assay [19] deals with human Retinoic Acid Receptor gamma (RARg), RARG (gene 5916) (UniProt P13631). As to the kind of experiment: ATG_RARg_TRANS: Attagene TRANS-FACTORIAL HepG2 Assay for human Retinoic Acid Receptor gamma (RARg) (AID 2283009; active = hit-call score of the fitted dose curve at least 0.9, where 1 is the maximum). The method in brief: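 TRANS format measured activity of exogenous NR-GAL4 fusion (RARg) in transfected HepG2 liver cells after 24 h dosing. Induced reporter RNA was detected by RT-PCR/capillary electrophoresis fluorescence, analysed in the positive direction against DMSO.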
human Retinoic Acid Receptor gamma (RARg), RARG (gene 5916), sequence (P13631 whole entry, looked up, the tested form may be a part): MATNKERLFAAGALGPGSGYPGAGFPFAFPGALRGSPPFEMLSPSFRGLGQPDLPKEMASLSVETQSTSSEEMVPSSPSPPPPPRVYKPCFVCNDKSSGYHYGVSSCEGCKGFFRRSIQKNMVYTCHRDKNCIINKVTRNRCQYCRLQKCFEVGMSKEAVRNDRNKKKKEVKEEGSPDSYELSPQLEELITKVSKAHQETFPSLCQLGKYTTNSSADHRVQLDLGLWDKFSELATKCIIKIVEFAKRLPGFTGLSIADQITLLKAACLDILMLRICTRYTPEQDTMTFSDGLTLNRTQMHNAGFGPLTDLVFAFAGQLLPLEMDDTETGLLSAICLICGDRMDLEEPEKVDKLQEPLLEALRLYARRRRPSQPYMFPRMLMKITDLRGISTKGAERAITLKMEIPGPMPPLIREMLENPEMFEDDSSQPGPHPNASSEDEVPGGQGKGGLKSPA

Retinoic acid receptor alpha (Homo sapiens), sequence (P10276 whole entry, looked up, the tested form may be a part): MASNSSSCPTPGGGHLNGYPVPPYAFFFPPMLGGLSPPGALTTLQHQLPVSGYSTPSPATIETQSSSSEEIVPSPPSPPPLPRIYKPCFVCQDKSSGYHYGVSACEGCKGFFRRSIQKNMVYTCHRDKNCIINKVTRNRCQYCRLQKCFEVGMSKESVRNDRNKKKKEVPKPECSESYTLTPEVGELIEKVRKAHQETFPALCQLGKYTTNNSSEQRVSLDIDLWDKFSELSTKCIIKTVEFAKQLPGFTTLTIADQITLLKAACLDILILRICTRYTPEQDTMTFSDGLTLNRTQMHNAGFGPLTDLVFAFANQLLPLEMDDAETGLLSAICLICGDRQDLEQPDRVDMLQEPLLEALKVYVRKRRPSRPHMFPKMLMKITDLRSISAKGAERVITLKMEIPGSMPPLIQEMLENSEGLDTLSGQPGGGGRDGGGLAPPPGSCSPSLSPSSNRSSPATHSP
Cellular tumor antigen p53 (Homo sapiens), sequence (P04637 whole entry, looked up): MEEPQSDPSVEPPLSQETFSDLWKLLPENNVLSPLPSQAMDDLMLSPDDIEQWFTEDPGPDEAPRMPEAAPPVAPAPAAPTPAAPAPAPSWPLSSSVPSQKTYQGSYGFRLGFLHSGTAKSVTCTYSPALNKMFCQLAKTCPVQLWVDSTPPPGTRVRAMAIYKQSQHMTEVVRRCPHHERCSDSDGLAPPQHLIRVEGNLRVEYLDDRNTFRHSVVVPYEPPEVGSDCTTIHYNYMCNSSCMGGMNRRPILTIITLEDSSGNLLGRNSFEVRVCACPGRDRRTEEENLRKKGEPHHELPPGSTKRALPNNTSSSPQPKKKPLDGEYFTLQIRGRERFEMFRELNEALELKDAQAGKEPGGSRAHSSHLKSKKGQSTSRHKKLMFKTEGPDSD
Nuclear respiratory factor 1 (Homo sapiens), sequence (Q16656 whole entry, looked up): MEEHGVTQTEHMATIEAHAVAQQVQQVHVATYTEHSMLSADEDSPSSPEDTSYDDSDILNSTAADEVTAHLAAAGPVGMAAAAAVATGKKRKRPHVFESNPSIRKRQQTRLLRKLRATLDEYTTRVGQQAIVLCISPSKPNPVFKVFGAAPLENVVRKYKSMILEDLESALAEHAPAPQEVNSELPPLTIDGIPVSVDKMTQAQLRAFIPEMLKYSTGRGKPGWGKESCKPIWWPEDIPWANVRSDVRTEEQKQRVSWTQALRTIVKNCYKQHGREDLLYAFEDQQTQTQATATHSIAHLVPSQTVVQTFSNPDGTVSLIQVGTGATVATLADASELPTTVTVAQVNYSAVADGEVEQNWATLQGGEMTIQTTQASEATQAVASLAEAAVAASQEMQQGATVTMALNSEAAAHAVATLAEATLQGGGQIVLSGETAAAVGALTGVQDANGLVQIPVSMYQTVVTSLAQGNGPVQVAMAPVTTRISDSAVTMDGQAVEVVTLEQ
human Peroxisome Proliferator-activated Receptor delta (PPARd), PPARD (gene 5467), sequence (Q03181 whole entry, looked up, the tested form may be a part): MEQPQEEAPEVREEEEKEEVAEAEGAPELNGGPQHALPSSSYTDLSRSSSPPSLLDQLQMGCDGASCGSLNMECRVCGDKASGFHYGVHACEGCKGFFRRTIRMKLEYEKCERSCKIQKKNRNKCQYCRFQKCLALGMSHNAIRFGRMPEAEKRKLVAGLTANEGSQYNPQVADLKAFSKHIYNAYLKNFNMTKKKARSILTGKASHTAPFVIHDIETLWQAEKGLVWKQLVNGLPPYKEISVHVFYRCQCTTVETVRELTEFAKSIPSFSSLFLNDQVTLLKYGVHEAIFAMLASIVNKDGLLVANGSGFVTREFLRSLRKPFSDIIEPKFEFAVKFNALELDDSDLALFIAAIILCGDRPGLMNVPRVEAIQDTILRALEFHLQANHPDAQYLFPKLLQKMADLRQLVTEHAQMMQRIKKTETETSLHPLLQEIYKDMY
Peroxisome proliferator-activated receptor gamma (Homo sapiens), sequence (P37231 whole entry, looked up): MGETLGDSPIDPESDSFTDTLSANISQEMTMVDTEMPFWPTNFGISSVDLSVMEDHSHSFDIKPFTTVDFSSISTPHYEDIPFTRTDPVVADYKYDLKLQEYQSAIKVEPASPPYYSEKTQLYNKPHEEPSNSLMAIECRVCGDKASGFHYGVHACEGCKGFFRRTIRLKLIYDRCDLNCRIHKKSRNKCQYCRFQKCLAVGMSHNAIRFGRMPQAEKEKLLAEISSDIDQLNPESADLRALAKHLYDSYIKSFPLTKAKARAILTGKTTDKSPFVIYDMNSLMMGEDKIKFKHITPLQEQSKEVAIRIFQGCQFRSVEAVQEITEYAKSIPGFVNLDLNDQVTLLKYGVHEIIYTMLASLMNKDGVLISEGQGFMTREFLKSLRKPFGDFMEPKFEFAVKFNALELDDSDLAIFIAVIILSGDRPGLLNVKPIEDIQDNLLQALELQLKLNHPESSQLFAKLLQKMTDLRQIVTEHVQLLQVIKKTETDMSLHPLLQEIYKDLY
human Peroxisome Proliferator-activated Receptor alpha (PPARa), PPARA (gene 5465), sequence (Q07869 whole entry, looked up): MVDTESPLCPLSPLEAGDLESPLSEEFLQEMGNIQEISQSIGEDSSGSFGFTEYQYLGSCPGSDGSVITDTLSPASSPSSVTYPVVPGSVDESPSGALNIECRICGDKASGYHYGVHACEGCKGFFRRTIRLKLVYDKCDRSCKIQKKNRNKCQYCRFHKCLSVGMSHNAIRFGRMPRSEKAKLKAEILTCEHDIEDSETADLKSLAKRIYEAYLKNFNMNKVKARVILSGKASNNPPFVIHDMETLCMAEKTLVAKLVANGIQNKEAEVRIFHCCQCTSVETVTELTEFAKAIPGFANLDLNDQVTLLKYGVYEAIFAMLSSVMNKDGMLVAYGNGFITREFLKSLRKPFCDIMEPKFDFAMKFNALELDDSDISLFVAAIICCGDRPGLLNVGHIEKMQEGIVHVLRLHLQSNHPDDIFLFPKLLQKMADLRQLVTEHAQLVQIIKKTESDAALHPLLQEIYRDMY
Myc proto-oncogene protein (Homo sapiens), sequence (P01106 whole entry, looked up): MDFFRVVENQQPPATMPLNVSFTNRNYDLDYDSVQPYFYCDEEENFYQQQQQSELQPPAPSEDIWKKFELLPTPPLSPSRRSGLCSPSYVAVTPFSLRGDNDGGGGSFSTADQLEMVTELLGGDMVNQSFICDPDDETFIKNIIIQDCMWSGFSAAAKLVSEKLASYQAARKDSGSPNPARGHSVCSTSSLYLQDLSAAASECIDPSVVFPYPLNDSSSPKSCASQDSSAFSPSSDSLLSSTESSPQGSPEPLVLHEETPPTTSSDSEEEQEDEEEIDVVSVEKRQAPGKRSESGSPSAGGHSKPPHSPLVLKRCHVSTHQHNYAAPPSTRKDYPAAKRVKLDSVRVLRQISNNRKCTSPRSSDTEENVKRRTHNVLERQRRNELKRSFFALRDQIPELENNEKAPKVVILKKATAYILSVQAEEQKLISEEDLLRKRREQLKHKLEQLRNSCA
Nuclear receptor subfamily 1 group I member 2 (Homo sapiens), sequence (O75469 whole entry, looked up, the tested form may be a part): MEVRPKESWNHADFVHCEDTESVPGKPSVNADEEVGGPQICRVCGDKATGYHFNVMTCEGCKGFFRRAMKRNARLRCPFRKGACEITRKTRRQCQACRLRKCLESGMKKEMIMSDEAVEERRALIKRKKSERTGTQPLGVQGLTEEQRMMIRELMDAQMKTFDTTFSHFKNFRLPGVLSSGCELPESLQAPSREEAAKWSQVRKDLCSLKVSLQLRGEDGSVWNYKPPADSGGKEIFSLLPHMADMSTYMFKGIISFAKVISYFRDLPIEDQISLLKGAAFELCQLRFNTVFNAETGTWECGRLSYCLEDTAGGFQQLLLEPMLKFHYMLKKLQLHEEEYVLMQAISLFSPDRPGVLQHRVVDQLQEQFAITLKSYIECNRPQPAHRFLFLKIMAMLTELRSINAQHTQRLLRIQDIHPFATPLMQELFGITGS
human Retinoic Acid Receptor beta (RARb), RARB (gene 5915), sequence (P10826 whole entry, looked up, the tested form may be a part): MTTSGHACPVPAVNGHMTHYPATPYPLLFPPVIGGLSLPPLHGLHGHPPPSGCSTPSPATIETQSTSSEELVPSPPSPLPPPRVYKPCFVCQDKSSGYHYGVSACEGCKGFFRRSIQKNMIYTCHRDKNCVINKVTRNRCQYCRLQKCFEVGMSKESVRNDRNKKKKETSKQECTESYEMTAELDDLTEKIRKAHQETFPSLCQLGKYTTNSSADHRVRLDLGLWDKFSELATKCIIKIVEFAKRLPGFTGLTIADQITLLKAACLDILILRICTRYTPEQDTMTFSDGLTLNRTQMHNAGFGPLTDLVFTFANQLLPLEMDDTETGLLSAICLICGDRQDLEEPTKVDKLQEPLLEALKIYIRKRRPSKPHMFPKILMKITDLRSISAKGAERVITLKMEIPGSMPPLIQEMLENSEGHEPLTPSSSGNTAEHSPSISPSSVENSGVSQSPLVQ

As a reminder, the AC50 is the concentration giving half of the maximal activity seen. As for `O=C(O)C(F)(F)C(F)(F)C(F)(F)C(F)(F)C(F)(F)C(F)(F)C(F)F`, the result in assay [1], in [2], in assay [3], in assay [5], in assay [6] and in assay [7] was inactive. For the same compound, the result in assay [8], in assay [9], in assay [10], in assay [11], in [12] and in [13] was inactive. For the same compound, the result in assay [15] was inactive. In addition, the AC50 in assay [4] is 100 µM (active); in assay [14] it was 41.8 µM (active).
With `CC(C)=CCCC(C)O` (stereo unspecified), the compound was classed as inactive in assay [1], in [2], in [3], in [4], in [5] and in [6]. Further, in assay [14], the compound was called inactive.
For the compound `Cc1ccc2c(c1)OCC(=O)CO2`, the compound was classed as inactive in assay [1], in [2], in assay [3], in assay [4], in [5] and in assay [6]. Moreover, the result in assay [16], in [11], in assay [14] and in [15] was inactive.
With `CN1CN(C)CN(C)C1`, the compound was classed as inactive in assay [1], in [2], in assay [3], in [4], in [6] and in assay [16]. Further, the compound was called inactive in assay [17], in assay [18], in assay [14] and in assay [19]. Moreover, in [5], the AC50 is 165 µM (active).
Turning to `CCOCOCC`, the compound was classed as inactive in assay [1], in [2], in assay [3], in assay [4], in assay [5] and in assay [6]. Moreover, the outcome in [11], in assay [17], in assay [18], in assay [14] and in assay [19] was inactive.
On to `CC(C)(C)c1cc(CCC(=O)OCC(COC(=O)CCc2cc(C(C)(C)C)c(O)c(C(C)(C)C)c2)(COC(=O)CCc2cc(C(C)(C)C)c(O)c(C(C)(C)C)c2)COC(=O)CCc2cc(C(C)(C)C)c(O)c(C(C)(C)C)c2)cc(C(C)(C)C)c1O`, for which the call in assay [1], in assay [2], in [3], in assay [4], in assay [5] and in [11] was inactive.
In the case of `CCC(=O)OC(C)c1ccccc1` (stereo unspecified), the compound was classed as inactive in assay [1], in assay [2], in [3], in assay [4], in assay [5] and in [6]. Besides, the compound was called inactive in [16], in [11], in assay [18], in [14] and in assay [19].
